By inhibition is commonly meant the change of the read-out against control, counted positive when it falls.

In all, about 30,000 compounds went through this assay and about 240 (0.8%) were called active. This is one part of a sample in which actives are shown more often than they occur. Unmarked numbers belong to inactive results.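 How the source made its calls: active means at 10 µM dose, at least 30% inhibition, measured as corrected fluorescence normalized to stimulator and neutral control wells; inactive means the rest.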 Peptide text beside a SMILES is read from it. * marks the point of attachment. Bz = O=C(c1ccccc1)*

This is an account of results in PubChem BioAssay AID686954 (Sanford-Burnham Center for Chemical Genomics, 2013).

This assay deals with Protein artemis (Homo sapiens) (UniProt Q96SD1). Description: Artemis endonuclease inhibitors, primary screen, biochemical, fluorescence intensity, FAM/BHQ-1 hairpin substrate (AID 686954). To be noted: recombinant Artemis, quenched FAM hairpin cleavage fluorescence; at 10 µM; hits give high values.
Chain of Protein artemis (Homo sapiens) (Q96SD1 whole entry, looked up): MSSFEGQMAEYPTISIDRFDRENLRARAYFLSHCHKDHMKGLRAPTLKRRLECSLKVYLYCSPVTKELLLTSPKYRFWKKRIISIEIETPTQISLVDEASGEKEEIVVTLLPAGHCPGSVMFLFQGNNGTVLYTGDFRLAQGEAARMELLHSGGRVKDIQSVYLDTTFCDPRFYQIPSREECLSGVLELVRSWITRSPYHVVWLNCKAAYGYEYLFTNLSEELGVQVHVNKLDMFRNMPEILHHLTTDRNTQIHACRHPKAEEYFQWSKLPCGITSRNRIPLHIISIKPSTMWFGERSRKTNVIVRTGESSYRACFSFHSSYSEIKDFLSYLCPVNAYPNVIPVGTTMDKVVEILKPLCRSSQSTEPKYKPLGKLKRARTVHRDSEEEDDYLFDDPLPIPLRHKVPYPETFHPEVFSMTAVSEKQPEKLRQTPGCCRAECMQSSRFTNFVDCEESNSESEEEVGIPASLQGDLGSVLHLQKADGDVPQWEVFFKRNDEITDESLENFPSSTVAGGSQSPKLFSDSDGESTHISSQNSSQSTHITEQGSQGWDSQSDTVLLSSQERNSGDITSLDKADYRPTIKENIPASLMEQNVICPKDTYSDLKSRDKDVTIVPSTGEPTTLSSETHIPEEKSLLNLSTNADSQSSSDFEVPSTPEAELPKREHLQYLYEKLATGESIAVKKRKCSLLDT
On to `O=C(CSc1nnc(-c2ccco2)n1-c1ccccc1)NCCc1ccccc1`, for which the inhibition was 5.03%.

As to `COc1ccc(/C(O)=C2/C(=O)C(=O)N(c3nc(C)c(C)s3)C2c2ccco2)cc1` (centres undefined), the inhibition was 8.17%.

Take `COCc1cc(C)nc2sc(C(=O)NC3CCCCC3)c(N)c12`: the inhibition was -2.12%.

For the molecule `CCOC(=O)C(=CNc1cccc(C)n1)C(=O)OCC`, the inhibition was -3.58%.

For the molecule `COCCCNCC(=O)Nc1sc(C)c(C)c1C(=O)OC`, the inhibition is 8.99%.

As for `O=C1Nc2ccc(Br)cc2/C1=N/N=C/C1=C(N2CCOCC2)C(=C\c2ccccc2)/CC1`, the inhibition is 30.1% (active).

For the molecule `COc1ccc(Cc2nnnn2CC(=O)O)cc1`, the inhibition is 3.92%.

Turning to `O=C(N/N=C\c1ccc(-c2ccc(Cl)c(Cl)c2)o1)C(=O)N1CCCC1`, the inhibition was 10.4%.

As for `CCn1c(COc2ccccc2)nnc1SCC(=O)Nc1ccc2c(c1)OCCO2`, the inhibition is -7.11%.

As for `CN(C)CCNC(=O)Nc1cccc(Cl)c1Cl`, the inhibition was -0.2%.

For `CCC(=O)NC(Nc1nc2ccc(C)cc2s1)(C(=O)OC)C(F)(F)F` (centres undefined), the inhibition was -8.44%.

On to `c1ccc(-c2nccc(-c3ccc(-n4cnc5ccccc54)cc3)n2)nc1`, for which the inhibition is 100% (active).

As for `CSc1ccc(C#N)cc1NC(=O)c1cccc(Cl)c1`, the inhibition was -11%.

With `Cc1nnc(SCC(=O)NCCOc2ccc(Cl)cc2)n1-c1ccccc1`, the inhibition is -3.78%.

Take `Cc1c(NC(=O)c2cc(-c3ccc(Cl)s3)nc3ccccc23)c(=O)n(-c2ccccc2)n1C`: the inhibition is 11.2%.

With `Cc1ccc(Cn2c(C)nc3c(c2=O)c2nc4ccccc4nc2n3Cc2ccco2)cc1`, the inhibition is 40.3% (active).

As for `CS(=O)(=O)n1nc(-c2ccccc2)nc1NCc1ccco1`, the inhibition is -21.9%.

Regarding `O=C(NCC1CCCO1)c1ccc2ccccc2n1` (centres undefined), the inhibition was 1.24%.

In the case of `O=C(NC(Cc1ccccc1)C(=O)N1CCCC1C(=O)O)c1ccccc1` (stereo not drawn) (Bz-Phe-Pro-OH; configuration not given here), the inhibition was 3.37%.

On to `CCN(CC)Cc1cc(C(C)=O)ccc1O`, for which the inhibition was -4.35%.

Consider `O=C(/C=C/Nc1ccccc1OC(F)(F)F)C(F)(F)F`, for which the inhibition was -11.1%.

Consider `CCOC(=O)C1=C(CNC2CCCCC2)NC(=O)NC1c1cc(C)ccc1C` (centres undefined), for which the inhibition was -5.92%.

For the molecule `CCOC(=O)C(=O)Nc1nc(-c2ccccc2)c(CC)s1`, the inhibition is 2.06%.

As to `CSc1ccc(C#N)cc1NC(=O)c1ccc(Cl)cc1`, the inhibition is -3.87%.

With `Cc1cccc(N2CCN(C(c3ccccc3)c3nnnn3CC3CCCO3)CC2)c1C` (centres undefined), the inhibition was 1.54%.

As to `Cc1ccc(SCC(=O)Nc2ncc(C)s2)cc1`, the inhibition is 3.54%.

As for `O=C(NN1C(=O)C2C3C=CC(C4CC34)C2C1=O)c1ccc(Cl)cc1` (centres undefined), the inhibition was -4.12%.

Regarding `Cc1ccc(N2CCN(C3=NC(=O)/C(=C\c4cccs4)S3)CC2)cc1`, the inhibition was 30.4% (active).

Regarding `Cc1ccc(/C=N\n2c(-c3ccccc3)n[nH]c2=S)s1`, the inhibition was 4.19%.
